The values that follow come from PubChem BioAssay AID588590 (National Center for Advancing Translational Sciences (NCATS), 2011).

Screen size: about 390,000 compounds; about 4,000 (1%) were called active. Roughly 7% stayed inconclusive and do not appear here. What follows is part of a selection rich in actives, with near analogues and random picks from the rest. Unmarked numbers belong to inactive results. Calls follow the shape of the dose curve; as a rule, active = well fitted inhibition curve with a large enough effect; inconclusive = small, poorly fitted or top-dose-only effect, or another doubt; inactive = no such curve, though single readings can be large or run the other way.
Potency is read from the fitted curve at half-maximal effect.

Chain of DNA polymerase iota (Homo sapiens) (Q9UNA4 whole entry, looked up): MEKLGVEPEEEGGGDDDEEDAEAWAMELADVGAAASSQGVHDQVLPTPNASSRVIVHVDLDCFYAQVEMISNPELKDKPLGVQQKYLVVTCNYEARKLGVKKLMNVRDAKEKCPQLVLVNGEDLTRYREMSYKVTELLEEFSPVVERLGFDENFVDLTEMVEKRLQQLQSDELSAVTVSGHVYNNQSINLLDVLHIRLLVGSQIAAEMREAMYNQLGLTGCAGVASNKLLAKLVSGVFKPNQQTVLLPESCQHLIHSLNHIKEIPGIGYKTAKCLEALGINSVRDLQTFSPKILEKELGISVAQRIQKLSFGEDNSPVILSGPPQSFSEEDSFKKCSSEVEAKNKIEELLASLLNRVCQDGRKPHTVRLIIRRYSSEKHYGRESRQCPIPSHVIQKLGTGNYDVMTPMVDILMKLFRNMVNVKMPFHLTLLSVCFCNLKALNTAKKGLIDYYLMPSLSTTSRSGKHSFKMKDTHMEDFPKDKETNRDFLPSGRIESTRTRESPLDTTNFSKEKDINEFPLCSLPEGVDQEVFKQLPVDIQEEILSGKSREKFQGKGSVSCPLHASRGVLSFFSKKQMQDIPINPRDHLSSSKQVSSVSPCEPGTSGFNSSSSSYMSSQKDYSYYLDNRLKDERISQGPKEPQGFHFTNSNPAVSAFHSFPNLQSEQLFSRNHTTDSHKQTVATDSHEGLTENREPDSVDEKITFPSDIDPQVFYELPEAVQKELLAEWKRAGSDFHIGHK

This assay concerns the target DNA polymerase iota (Homo sapiens) (UniProt Q9UNA4). The assay can be described thus: qHTS for Inhibitors of Polymerase Iota. The note with it: Pol iota fluorescent replication assay, 10 min; series mostly up to 115 µM; activity, negative = inhibition: at the top concentration. An outline of the steps:
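Fluorescent replication assay read twice, at 0 min and 10 min after adding 50 nM (final) substrate. Enzyme (10 nM) and compounds were first incubated 15 min at room temperature; enzyme-free buffer wells were negative controls.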
In general terms: Quantitative high-throughput screening tests each substance at several concentrations.
Take `COc1ccccc1OCC(=O)OCc1cc(-c2ccco2)on1`: the “activity, negative = inhibition” value was -2.3%.
Turning to `CC(C)Oc1ccc(CNC(=O)C2CCN(c3nc4ccccc4n(C)c3=O)CC2)cc1`, the “activity, negative = inhibition” value was 29.1%.
Still for that read-out and setting: with `COc1ccccc1CNC(=O)Cn1nc(C)c2nn(-c3ccc(Cl)cc3)c(C)c2c1=O` the figure was 19.7%; with `COc1ccc(C2Nc3ccc(NC(=O)COC(C)=O)cc3C(=O)N2Cc2ccccc2)cc1COc1ccc(NC(C)=O)cc1` (stereo not drawn), 15.4%.
`COc1ccc(NC(=O)CSc2nc(NS(=O)(=O)c3ccc(C)cc3)cc(=O)[nH]2)cc1`: the “activity, negative = inhibition” value is 8.29%.
With `CCN(CC)S(=O)(=O)c1cccc(-c2n[nH]c(=S)n2/N=C/c2ccc(C(=O)OC)cc2)c1`, the “activity, negative = inhibition” value was 10.3%.
Same read-out and setting: with `COc1ccc(C(=O)n2nc(-c3ccc(Cl)cc3)nc2N)cc1OC` the figure was 8.66%.
For `Cc1cccc(NC(=O)CSc2nc3c(oc4ccccc43)c(=O)n2-c2ccc(F)cc2)c1`, the “activity, negative = inhibition” value is 33.5%.
On the same count and under the same terms, for `Cc1cccc(-c2nnc(SC(C)C(=O)Nc3ccccc3)n2C)c1` (stereo not drawn) the value was 3.47%.
For the molecule `O=C(COc1ccc(/C=N/NC(=O)c2ccc(O)cc2)cc1)Nc1ccc([N+](=O)[O-])cc1`, the Potency is 3.98 µM (active).
In the case of `Cc1ccc(CN(C(=O)COc2ccc(Cl)cc2C)C2CCS(=O)(=O)C2)o1` (stereo not drawn), the “activity, negative = inhibition” value is -3.04%.
Turning to `C=CCn1c(=S)[nH]c2scc(-c3ccco3)c2c1=O`, the Potency was 4.47 µM (active).
With `CC1CCCN(S(=O)(=O)c2ccc3[nH]c(=O)cc(C(=O)NCCc4ccc(Cl)cc4)c3c2)C1` (stereo not drawn), the “activity, negative = inhibition” value was 4.12%.
Turning to `O=C(c1cc2c(s1)CCC2)N1CCN(c2ccccc2)CC1`, the Potency is 25.1 µM (active).
Turning to `COc1ccc(NC(=O)C2CCN(c3ccc(Sc4ccc(C)cc4)nn3)CC2)c(OC)c1`, the “activity, negative = inhibition” value is 7.33%.
Consider `CCN(C(=O)COC(=O)CCOc1cccc(C)c1)c1c(N)n(Cc2ccccc2)c(=O)[nH]c1=O`, for which the “activity, negative = inhibition” value is 22.8%.
Still for that read-out and setting: with `CCc1ccccc1NC(=O)N1CCC2(CC1)Oc1ccccc1C(=O)N2Cc1ccccc1F` the figure was -3.54%.
The same measure, in the same setting: with `Cc1[nH]n(-c2ccc([N+](=O)[O-])cc2)c(=O)c1C=NCCN1CCN(C(=O)c2ccccc2F)CC1` the figure was 2.23%; with `COc1cc(C)ccc1OCCSc1nc2ccc(NC(=O)c3ccc(C)cc3)cc2s1`, 7.04%; with `Cc1cccc(N(C(=O)c2sc(C)nc2C)C(C(=O)NCC2CCCO2)c2ccccc2)c1` (stereo not drawn), 159%.
On to `Cc1cc2occ(CC(=O)NNC(=O)c3ccccc3F)c2cc1C`, for which the “activity, negative = inhibition” value is 9.31%.
Take `Cc1ccc(S(=O)(=O)c2cn(Cc3ccccc3)c3cc(N4CCCC4)c(F)cc3c2=O)c(C)c1`: the “activity, negative = inhibition” value is -15.4%.
Take `COC(=O)C1=C(c2ccccc2)c2ccccc2S(=O)(=O)N1CC(=O)Nc1ccccc1C(F)(F)F`: the “activity, negative = inhibition” value is -2.37%.
For the molecule `O=[N+]([O-])c1ccc(C=Nc2ccc(Cl)cc2Cl)s1`, the Potency was 39.8 µM (active).
In the case of `CC(=O)Nc1ccc(NC(=O)C2CCCN2S(=O)(=O)c2cccc(C(F)(F)F)c2)cc1` (stereo not drawn), the “activity, negative = inhibition” value was 22.6%.
Same read-out and setting: with `Cc1ccc(C(=O)N/C(=C\c2ccco2)C(=O)N2CCSCC2)cc1C` the figure was 21.8%; with `COc1cc2nc(N3CCCN(C)CC3)nc(NC(C)C)c2cc1OC`, 35.2%.
As to `COCCCNC(=O)Cc1ccc(-n2c(C)nc3cccnc32)cc1`, the “activity, negative = inhibition” value is -18.4%.
As for `CN(C)C1=C2C=CC=CC2/C(=C2/C=Cc3ccccc32)C=C1` (stereo not drawn), the “activity, negative = inhibition” value was 48.7%.
Same read-out and setting: for `Cn1c(=O)c2c(nc(SCC(=O)Nc3ccc(F)cc3)n2Cc2ccccc2)n(C)c1=O` the value was 23.2%.
`CCOc1cc(-c2nnc(SCC(=O)NC3CCCCC3)nc2-c2ccc(OC)c(OCC)c2)ccc1OC`: the “activity, negative = inhibition” value is 26.3%.
The same measure, in the same setting: for `O=C(Cc1ccc([N+](=O)[O-])cc1)N/N=C/c1ccco1` the value was 111%.
`OC(CBr)C[n+]1cccc2cc(Br)ccc21` (stereo not drawn): the “activity, negative = inhibition” value is 4.11%.
With `Cc1ccc(NC(=O)COc2ccc(/C=N\NC(=O)c3cccnc3)cc2)cc1C`, the Potency is 22.4 µM (active).
Turning to `CC(C)(C)n1ncc2c(=O)n(Cc3ccc(C(=O)c4ccccc4)cc3)cnc21`, the “activity, negative = inhibition” value was 24.5%.
Take `CCN(CC)CCNC(=O)Cn1ncc2c3ccccc3n(Cc3ccccc3C)c2c1=O`: the “activity, negative = inhibition” value is 20.6%.
As for `COc1ccc(C2CC(O)(c3ccccc3)Oc3cc(C)cc(C)c32)cc1` (stereo not drawn), the “activity, negative = inhibition” value is -9.41%.
Consider `CN(CCC#N)c1ccc(C=O)cc1`, for which the “activity, negative = inhibition” value is 1.08%.
Same read-out and setting: with `CC(C)(C)n1ncc2c(=O)n(Cc3c(Cl)cccc3Br)cnc21` the figure was 23.4%; with `CC1CCC(N2CC(=O)N(CCC3=CCCCC3)C(c3ccc(F)cc3)C2=O)CC1` (stereo not drawn), -7.19%.
`CN(c1ccccc1)S(=O)(=O)c1ccc(Cl)c(C(=O)OCC(=O)NCc2ccco2)c1`: the Potency was 44.7 µM (active).
Consider `CCc1cccc(C)c1Nc1c(-c2ccc(N(C)C)cc2)nc2ncccn12`, for which the “activity, negative = inhibition” value is 7.92%.
On to `CC(C)c1ccc(NS(=O)(=O)c2ccc3[nH]cc(C(=O)NC4CCCC4)c(=O)c3c2)cc1`, for which the Potency was 79.4 µM (active).
With `CCOC(=O)CNC(=O)c1cc2c(=O)n3cccc(C)c3nc2s1`, the “activity, negative = inhibition” value was 5.79%.
Turning to `Cc1ccc(Cl)cc1NC(=O)/C(C#N)=C\c1cn(Cc2ccc(F)cc2)c2ccccc12`, the Potency was 89.1 µM (active).
With `CC(Nc1ccc(-c2nc(-c3ccco3)no2)cc1[N+](=O)[O-])c1ccccc1` (stereo not drawn), the Potency was 70.8 µM (active).
As to `CCOC(=O)c1c(C)[nH]c2c1-c1ccccc1C(=O)C2=O`, the Potency was 1.41 µM (active).
Turning to `COc1ccc(Cl)cc1NC(=O)CCS(=O)(=O)c1ccc(Br)cc1`, the Potency is 56.2 µM (active).
